The structures appear in SMILES notation. A number with no mark means an inactive call.

This test is described as follows: changes in parasitized red cell lysis, either direction – P. falciparum Indochina, OD700, 3 h, PSAC antagonist project, primary screen (AID 1156). The note with it: P. falciparum-infected erythrocytes, osmotic lysis, higher = more signal, called active from +8 up or from −8 down.
As for `COC(=O)[C@@]1(Cc2ccc(OC)cc2)[C@H]2c3cc(C(=O)N(C)C)n(Cc4ccc(C)o4)c3C[C@H]2CN1C(=O)c1ccccc1`, the z-score is 1.3.

For the molecule `CCCCCN1CC=CC23O[C@@H]4/C=C\CCC(C)OC(=O)C4[C@H]2C(=O)N(C(CO)C(C)C)[C@@H]3C1=O` (stereo partly specified), the z-score is 1.2.

Regarding `CCOC(=O)C[C@H]1[C@H](OC(=O)c2ccccc2-c2ccccc2)[C@@H](NC(=O)c2ccc3ccccc3n2)c2cc(OCCCO)ccc2N1C(=O)Cc1ccc(OC)cc1`, the z-score is -0.0433.

Turning to `O=C1OCCC/C=C\[C@H]2OC34C=CCN(c5ccc6ccccc6c5)C(=O)[C@H]3N(CCO)C(=O)[C@@H]4C12` (stereo partly specified), the z-score is 0.217.

Consider `O=C1N(Cc2ccccc2)c2ccccc2C[C@]12N=C(c1ccc(OCCCO)cc1)O[C@@H]2c1ccccc1`, for which the z-score is 1.41.

As for `O[C@@H](Cc1ccccc1)[C@@H](/C=C/C1CC1)N(CC#Cc1ccccc1)Cc1ccccc1Br`, the z-score is 0.108.

In the case of `O=C(C1N=C(c2ccc(OCCCO)cc2)N(c2ccccc2)O1)N1CCCCC1` (stereo unspecified), the z-score is 0.374.

On to `CC(C)[Si]1(C(C)C)OCc2cc(-c3ccc(-c4ccc(Cl)c(Cl)c4)o3)nc(-c3ccccc3)c21`, for which the z-score is 0.6.

Turning to `COc1ccc([Si](C)(C)[C@@H]2[C@@H](CCO)O[C@]3(C(=O)N(Cc4ccccc4)c4ccc(NC(=O)[C@H](C)O)cc43)[C@H]2C)cc1`, the z-score is -0.919.

Turning to `COc1cc(NN2C(C(O)c3ccc(N(C)C)cc3)C=CC3C(=O)N(c4ccccc4)C(=O)C32)cc(OC)c1OC` (stereo unspecified), the z-score was 0.742.

Turning to `Cn1cccc1C(O)C1C=CC2C(=O)N(c3ccccc3)C(=O)C2N1Nc1ccccc1` (stereo unspecified), the z-score is 0.361.

Take `CCOC(=O)C=Cc1cccc(C)c1O`: the z-score was 0.193.

Take `COC(=O)C1=CC(CCCO)=CC(c2cccs2)N(Cc2cccc(OC(F)(F)F)c2)C=C1C(=O)OC` (stereo unspecified): the z-score was 0.87.

With `[N-]=[N+]=Nc1ccccc1[C@@H]1OC(c2ccc(OCCCO)cc2)=N[C@]1(Cc1ccccc1)C(=O)N1CCCCC1`, the z-score is 3.01.

Take `C=CCNC(=O)[C@@H]1[C@H]2C(=O)O[C@H](c3ccccc3)[C@H](c3ccccc3)N2[C@H](c2ccc(O)cc2)[C@@]12C(=O)N(C(=O)OCCOC)c1ccc(C#CC3=CCCCC3)cc12`: the z-score is -0.942.

On to `CCOC(=O)C[C@H]1[C@H](OC(=O)c2cc3ccccc3oc2=O)[C@@H](NC(=O)CC(C)C)c2cc(OCCCO)ccc2N1C(=O)c1ccc2ccccc2n1`, for which the z-score is 0.609.

As to `NCCCCCNC(=O)[C@@H]1C[C@@H]2C(=O)N[C@@H](CCCCN)C(=O)N2[C@@H]1c1ccc(O)cc1`, the z-score was -2.34.

On to `CC(C)C(CO)N1C(=O)[C@@H]2C3C(=O)OCCC/C=C\[C@H]3OC23C=CCN(Cn2nnc4ccccc42)C(=O)[C@@H]13` (stereo partly specified), for which the z-score was -0.443.

Consider `[N-]=[N+]=NCc1ccccc1C[C@@]1(C(N)=O)N=C(c2ccc(OCCCO)cc2)O[C@@H]1c1ccccc1`, for which the z-score is 0.354.

In the case of `CCOC(=O)C[C@H]1[C@H](OC(=O)c2ccc(C(=O)c3ccccc3)cc2)[C@@H](NC(=O)CC(C)C)c2cc(OCCCO)ccc2N1C(=O)c1ccccc1`, the z-score was -0.416.

Consider `CC(C)[Si](C#C[Si](C(C)C)(C(C)C)C(C)C)(O[C@H](c1ccccc1)c1cn(Cc2ccccc2)nn1)C(C)C`, for which the z-score is -0.351.

In the case of `COC(=O)C/C=C/C[C@]1(O)C(=O)N(C)c2ccccc21`, the z-score is -0.679.

For `CN1C(=O)C2C=CC(C(O)c3cccn3C)N(Nc3ccc([N+](=O)[O-])cc3[N+](=O)[O-])C2C1=O` (stereo unspecified), the z-score was -0.0499.

On to `C=CCN1Cc2ccccc2[C@@H]2OC(c3ccc(OCCCO)cc3)=N[C@]2(CC=C)C1=O`, for which the z-score was 5.55.

For `CCCC=C(CCC)[C@@H](NP(=O)(c1ccccc1)c1ccccc1)c1ccc(-c2ccccc2)cc1`, the z-score is -1.07.

`C=C(COC)C(=O)CC[C@@H](OC(C)=O)c1cccc(OCCO)c1`: the z-score is 0.864.

In the case of `CCOC(=O)C1=CC[C@@H](c2ccccc2F)N(S(=O)(=O)c2ccc(C)cc2)[C@H]1c1ccccc1`, the z-score is 0.0175.

In the case of `O=C1O[C@H](c2ccccc2)[C@H](c2ccccc2)N2[C@H]1[C@@H](C(=O)O)[C@]1(C(=O)Nc3ccc(C#CCCO)cc31)[C@H]2c1ccccc1OCCO`, the z-score is -1.27.

Regarding `COc1cc2c(cc1O)C(C1CC1)N(C)CC2` (stereo unspecified), the z-score is 0.0776.

`COC(=O)[C@@]1(Cc2ccc(OC)cc2)[C@H]2c3cc(C(=O)N4CCCC4)n(CCO)c3C[C@H]2CN1C(=O)c1ccccc1`: the z-score is 1.66.

For `[N-]=[N+]=Nc1ccccc1C[C@]1(C(=O)N2CCOCC2)COC(c2ccc(OCCCO)cc2)=N1`, the z-score is 1.52.

For `O=C1C2C=CC(C(O)c3ccco3)N(Nc3ccccc3F)C2C(=O)N1c1ccccc1` (stereo unspecified), the z-score was -0.197.

For `CCCCCN1CC=CC23O[C@@H]4/C=C\CCCOC(=O)C4[C@H]2C(=O)N(C(C)CO)[C@@H]3C1=O` (stereo partly specified), the z-score is 2.32.

As to `COC(=O)c1c(CC[C@@H](CO)NC(=O)N2CCC[C@H]2Cn2cc(C3(O)CCCCC3)nn2)oc(C(C)=O)c1C(=O)OC`, the z-score was 1.14.

For the molecule `CCCCNC(=O)c1ccc(C#CC(C)(C)C)c(OC(C)=O)c1`, the z-score is 2.09.

Take `COc1ccccc1CN1C(=O)c2ccccc2[C@](Cc2ccccc2I)(C(=O)O)[C@@H]1c1ccc(CO)cc1`: the z-score is -0.0546.

The record behind these values is PubChem BioAssay.
